Drawing on PubChem BioAssay (NCI), this text covers growth for 15 compounds.

Test systems include T-47D breast; BT-549 breast; MDA-MB-435 melanoma; SW-620 colon; MCF7 breast; HCT-116 colon; HCC-2998 colon; KM12 colon.
What all share (experiment): NCI-60 one-dose screen, 48 h (100 = growth as untreated, 0 = no growth, -100 = all killed)
Holding throughout (conditions): 10 µM unless noted

About 83,000 compounds went through this panel and 20% of them were active in at least one assay; those are over-represented in the sample as a whole.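 A percent growth of 40 corresponds to 60% growth inhibition; 0 means no net growth; -100 means all cells died. Active threshold: below 10.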 Values without a mark were called inactive. Calls of active or inactive are those of the source.

For `c1ccc(-c2c(-c3ccccc3)[n+](Cc3ccc4ccccc4c3)c(-c3cccc4ccccc34)n2Cc2ccc3ccccc3c2)cc1`, the growth in the assay on T-47D breast is -73.4% (active); in the assay on BT-549 breast, -63.7% (active); in the assay with MDA-MB-435 melanoma, -58.6% (active); in the assay on SW-620 colon, -66.1% (active); in the assay with MCF7 breast it was -15% (active); in the assay on HCT-116 colon, -74.4% (active). Besides, the growth in the assay on HCC-2998 colon was -74.5% (active); in the assay with KM12 colon, -77.7% (active).

In the case of `COc1cc(F)c(/C=C/c2cc(/C=C/c3cc(OC)c(OC)cc3F)on2)cc1OC`, the growth was 79% in the assay with T-47D breast; 91.4% in the assay on BT-549 breast; 7.63% (active) in the assay with MDA-MB-435 melanoma; 80.4% in the assay with SW-620 colon; 70.6% in the assay on MCF7 breast; 60.3% in the assay on HCT-116 colon. Further, the growth in the assay on HCC-2998 colon was 91.9%; in the assay with KM12 colon, 54.6%.

For the compound `Cc1c2cc[nH]c(=O)c2c(C)c2c1[nH]c1cc(OCCN3CCN(C)CC3)ccc12`, the growth with T-47D breast was 22.7%; in the assay on BT-549 breast, 33.3%; with MDA-MB-435 melanoma, 4.54% (active); in the assay on SW-620 colon, 9.61% (active); in the assay on MCF7 breast, -11.6% (active); in the assay on HCT-116 colon it was 7.2% (active). Besides, the growth in the assay with HCC-2998 colon was 35%; in the assay with KM12 colon, 8.55% (active).

For `C=C1C(=O)O[C@H]2[C@H]1CC/C(CNC(=O)/C=C/c1cccc(OC)c1)=C\CC[C@@]1(C)O[C@@H]21`, the growth is -4.32% (active) in the assay with T-47D breast; -12.3% (active) with BT-549 breast; 16.7% with MDA-MB-435 melanoma; -61.9% (active) in the assay with SW-620 colon; -7.47% (active) with MCF7 breast; -62.2% (active) in the assay on HCT-116 colon. The growth is 36.5% with HCC-2998 colon and 80% in the assay with KM12 colon.

As to `CC(C)(C)c1ccc(NS(=O)(=O)c2ccc3nc(NC(=O)c4cnccn4)[nH]c3c2)cc1`, the growth in the assay with T-47D breast is 25.6%; in the assay on BT-549 breast it was 26.6%; with MDA-MB-435 melanoma, -41% (active); in the assay on SW-620 colon, 18.1%; in the assay on MCF7 breast, 18%; in the assay with HCT-116 colon, 25.4%. The growth with HCC-2998 colon is 70.2%; in the assay on KM12 colon it was 16.6%.

With `CN1C(=O)NC(c2ccc3c(c2)OCO3)C=C1c1ccccc1` (stereo not given), the growth is 78.6% in the assay with T-47D breast; 90% in the assay with BT-549 breast; 97.5% in the assay with MDA-MB-435 melanoma; 78.3% with SW-620 colon; 49.9% with MCF7 breast; 78% in the assay with HCT-116 colon. Further, the growth in the assay on HCC-2998 colon was 110%; in the assay with KM12 colon it was 88.2%.

For `COCc1cnccc1NC1CCCCCC1`, the growth is 98.7% in the assay with T-47D breast; 119% in the assay on BT-549 breast; 104% in the assay with MDA-MB-435 melanoma; 99.3% in the assay on SW-620 colon; 97.2% in the assay on MCF7 breast; 100% in the assay with HCT-116 colon. In addition, the growth in the assay with HCC-2998 colon was 103%; in the assay on KM12 colon, 100%.

Regarding `COc1ccc2[nH]c(=O)c(CN3CCN(c4nccc(-c5ccc(Cl)cc5)n4)CC3)cc2c1`, the growth is 73.6% with T-47D breast; 91.2% with BT-549 breast; 97.9% in the assay on MDA-MB-435 melanoma; 89.5% with SW-620 colon; 83.5% in the assay on MCF7 breast; 86.4% in the assay on HCT-116 colon. Further, the growth in the assay on HCC-2998 colon was 105%; with KM12 colon it was 90.6%.

`O=C1Nc2cc(-c3ccc(NS(=O)(=O)c4ccccc4)cc3)ccc2/C1=C/c1ccc[nH]1`: the growth was 18.5% with T-47D breast; 24.6% in the assay on BT-549 breast; 88.2% in the assay with MDA-MB-435 melanoma; 84.9% in the assay with SW-620 colon; 6.53% (active) in the assay on MCF7 breast; 82% in the assay with HCT-116 colon. For the same compound, the growth with HCC-2998 colon was 91.6%; with KM12 colon, 46.7%.

As for `CC1(C)CC[C@]2(C(=O)O)CC[C@]3(C)C(=CC[C@@H]4[C@@]5(C)Cc6c([nH]c7ccccc67)C(C)(C)[C@@H]5CC[C@]43C)[C@@H]2C1`, the growth with T-47D breast was 49.5%; in the assay on BT-549 breast, 61.5%; with MDA-MB-435 melanoma, 79.3%; with SW-620 colon, 23.1%; with MCF7 breast, 19.4%; in the assay on HCT-116 colon, 8.26% (active). Besides, the results for the growth with HCC-2998 colon and in the assay on KM12 colon were 38.7% and 17.7%, respectively.

As to `COc1ccc(CNCCN2C(=O)c3ccc4c5c(ccc(c35)C2=O)C(=O)N(CCNCc2ccc(OC)c(OC)c2OC)C4=O)c(OC)c1OC`, the growth was -18.4% (active) with T-47D breast; -11.4% (active) in the assay on BT-549 breast; -48.2% (active) in the assay on MDA-MB-435 melanoma; -37% (active) with SW-620 colon; -67.1% (active) in the assay with MCF7 breast; 1.82% (active) in the assay with HCT-116 colon. Further, the figures for the growth in the assay on HCC-2998 colon and in the assay on KM12 colon were -79.5% (active) and -41.4% (active), respectively.

As to `Cc1ccc(-n2cc(-c3ccccc3)c3c2N=NN2CCN=C32)cc1`, the growth with T-47D breast was 93.5%; in the assay on BT-549 breast it was 125%; with MDA-MB-435 melanoma, 101%; with SW-620 colon, 92.5%; with MCF7 breast, 98.7%; with HCT-116 colon, 95.8%. Also, the growth in the assay on HCC-2998 colon was 111%; in the assay on KM12 colon, 102%.

As for `O=C(Nc1ccc(-c2ccc3c(c2)NC(=O)/C3=C\c2ccc[nH]2)cc1)NC1CC1`, the growth was 32.1% with T-47D breast; 103% with BT-549 breast; 98.6% in the assay on MDA-MB-435 melanoma; 103% in the assay on SW-620 colon; 15.8% in the assay with MCF7 breast; 96.6% in the assay with HCT-116 colon. Also, the growth was 107% in the assay with HCC-2998 colon and 19.1% in the assay with KM12 colon.

Take `N/C(=N\C(N)=N\c1nc2ccccc2s1)c1cnccn1`: the growth in the assay with T-47D breast was 18.2%; in the assay with BT-549 breast it was 38.3%; in the assay with MDA-MB-435 melanoma, 4.7% (active); with SW-620 colon, 11.4%; in the assay with MCF7 breast, 11.4%; with HCT-116 colon, 8.53% (active). The growth was 18.5% in the assay on HCC-2998 colon and 8.11% (active) in the assay with KM12 colon.

`COC(=O)N[C@H]1CCc2c(Cl)c(OC)c(OC)c(OC)c2-c2ccc(SC)c(=O)cc21`: the growth with T-47D breast was 40.4%; in the assay with BT-549 breast, -4.69% (active); in the assay with MDA-MB-435 melanoma, -49.9% (active); in the assay with SW-620 colon, 16.1%; in the assay on MCF7 breast, 10.8%; with HCT-116 colon, 0.452% (active). The growth with HCC-2998 colon was 21.5%; in the assay on KM12 colon, 1.72% (active).
